Out of some 5,500 compounds screened, about 2,000 (36%) were called active. Not shown: some 18% with an inconclusive outcome. No stated cut-off is given here; in the data, active means normalized growth mostly below about 0.91 (no sharp cut-off); inconclusive means no clear call, values can overlap the other calls; inactive means mostly above about 0.92. This is one part of the list.
Test: chemical genetic growth profiling, strain panel (AID 1159580);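 further: tested at 20 µM; growth read once vehicle control cultures reached saturation at 30 °C; 1 = growth at the plate median or of vehicle wells; lower values mean less growth of the strain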
Conditions: growth OD
[1] = S. cerevisiae deletion strains, locus YDL101C, strain DUN1, active compounds read low
[2] = S. cerevisiae deletion strains, locus YHR030C, strain SLT2, active compounds read low
[3] = S. cerevisiae deletion strains, locus YJL095W, strain BCK1, active compounds read low
[4] = S. cerevisiae deletion strains, locus YOR061W, strain CKA2, active compounds read low

Measured: normalized growth

NCCC(O)C(=O)NC1CC(N)C(OC2OC(CN)C(O)C(O)C2N)C(OC2OC(CO)C(O)C2O)C1O (configuration not stated)
inactive: S. cerevisiae deletion strains, locus YAL013W, strain DEP1, active compounds read low 1.04 | S. cerevisiae deletion strains, locus YBR021W, strain FUR4, active compounds read low 0.976 | S. cerevisiae deletion strains, locus YBR229C, strain ROT2, active compounds read low 1 | S. cerevisiae deletion strains, locus YCL029C, strain bik1, active compounds read low 0.994 | S. cerevisiae deletion strains, locus YDL035C, strain GPR1, active compounds read low 0.993 | S. cerevisiae deletion strains, locus YDL074C, strain BRE1, active compounds read low 1.03 | [1] 1 | S. cerevisiae deletion strains, locus YDL134C, strain PPH21, active compounds read low 0.999 | S. cerevisiae deletion strains, locus YDL185W, strain tfp1, active compounds read low 0.979 | S. cerevisiae deletion strains, locus YDL192W, strain arf1, active compounds read low 1 | S. cerevisiae deletion strains, locus YDR101C, strain arx1, active compounds read low 1 | S. cerevisiae deletion strains, locus YDR150W, strain NUM1, active compounds read low 0.999 | S. cerevisiae deletion strains, locus YDR162C, strain NBP2, active compounds read low 1.01 | S. cerevisiae deletion strains, locus YDR318W, strain mcm21, active compounds read low 0.992 | S. cerevisiae deletion strains, locus YDR388W, active compounds read low 0.998 | S. cerevisiae deletion strains, locus YDR502C, strain sam2, active compounds read low 1 | S. cerevisiae deletion strains, locus YEL061C, strain CIN8, active compounds read low 1 | S. cerevisiae deletion strains, locus YER110C, active compounds read low 0.988 | S. cerevisiae deletion strains, locus YER155C, strain BEM2, active compounds read low 0.993 | S. cerevisiae deletion strains, locus YER167W, strain BCK2, active compounds read low 0.978 | S. cerevisiae deletion strains, locus YGL078C, strain dbp3, active compounds read low 0.999 | S. cerevisiae deletion strains, locus YGL086W, strain mad1, active compounds read low 0.989 | S. cerevisiae deletion strains, locus YGL248W, strain PDE1, active compounds read low 0.994 | S. cerevisiae deletion strains, locus YGR078C, strain PAC10, active compounds read low 1.01 | S. cerevisiae deletion strains, locus YGR135W, strain pre9, active compounds read low 1.02 | S. cerevisiae deletion strains, locus YGR229C, strain SMI1, active compounds read low 1.02 | S. cerevisiae deletion strains, locus YGR252W, strain gcn5, active compounds read low 0.994 | [2] 0.983 | S. cerevisiae deletion strains, locus YHR079C, strain IRE1 (second series), active compounds read low 0.99 | S. cerevisiae deletion strains, locus YHR094C, strain hxt1, active compounds read low 0.989 | S. cerevisiae deletion strains, locus YHR129C, strain ARP1, active compounds read low 0.992 | S. cerevisiae deletion strains, locus YHR200W, strain rpn10, active compounds read low 0.994 | S. cerevisiae deletion strains, locus YIL066C, strain RNR3, active compounds read low 0.999 | S. cerevisiae deletion strains, locus YIL073C, strain SPO22, active compounds read low 0.9 | S. cerevisiae deletion strains, locus YIL125W, strain kgd1, active compounds read low 0.995 | S. cerevisiae deletion strains, locus YIR030C, strain dcg1, active compounds read low 0.993 | [3] 1.06 | S. cerevisiae deletion strains, locus YJL134W, strain LCB3, active compounds read low 0.989 | S. cerevisiae deletion strains, locus YJL168C, strain set2, active compounds read low 0.991 | S. cerevisiae deletion strains, locus YJL187C, strain SWE1 (second series), active compounds read low 0.994 | S. cerevisiae deletion strains, locus YJR043C, strain POL32, active compounds read low 1.04 | S. cerevisiae deletion strains, locus YJR075W, strain HOC1, active compounds read low 1.02 | S. cerevisiae deletion strains, locus YKL009W, strain mrt4, active compounds read low 0.978 | S. cerevisiae deletion strains, locus YKL068W, active compounds read low 0.987 | S. cerevisiae deletion strains, locus YKL085W, strain MDH1 (second series), active compounds read low 0.972 | S. cerevisiae deletion strains, locus YKL085W, strain MDH1, active compounds read low 0.972 | S. cerevisiae deletion strains, locus YKL190W, strain CNB1, active compounds read low 0.99 | S. cerevisiae deletion strains, locus YKR001C, strain vps1, active compounds read low 1 | S. cerevisiae deletion strains, locus YLR039C, strain RIC1, active compounds read low 1.02 | S. cerevisiae deletion strains, locus YLR058C, strain SHM2, active compounds read low 0.986 | S. cerevisiae deletion strains, locus YLR102C, strain apc9, active compounds read low 0.989 | S. cerevisiae deletion strains, locus YLR262C, strain YPT6, active compounds read low 0.985 | S. cerevisiae deletion strains, locus YLR268W, strain sec22, active compounds read low 1.02 | S. cerevisiae deletion strains, locus YLR330W, strain CHS5, active compounds read low 0.981 | S. cerevisiae deletion strains, locus YLR342W, strain FKS1 (second series), active compounds read low 0.968 | S. cerevisiae deletion strains, locus YLR371W, strain rom2, active compounds read low 0.978 | S. cerevisiae deletion strains, locus YLR418C, strain cdc73, active compounds read low 1.02 | S. cerevisiae deletion strains, locus YML016C, strain PPZ1, active compounds read low 0.991 | S. cerevisiae deletion strains, locus YML032C, strain rad52, active compounds read low 0.998 | S. cerevisiae deletion strains, locus YML124C, strain tub3, active compounds read low 1 | S. cerevisiae deletion strains, locus YMR078C, strain ctf18, active compounds read low 0.997 | S. cerevisiae deletion strains, locus YMR223W, strain ubp8, active compounds read low 0.995 | S. cerevisiae deletion strains, locus YMR263W, strain SAP30, active compounds read low 1.01 | S. cerevisiae deletion strains, locus YMR307W, strain GAS1, active compounds read low 0.99 | S. cerevisiae deletion strains, locus YNL067W, strain RPL9B, active compounds read low 1.03 | S. cerevisiae deletion strains, locus YNL128W, strain TEP1, active compounds read low 1.02 | S. cerevisiae deletion strains, locus YNL153C, strain GIM3, active compounds read low 1.01 | S. cerevisiae deletion strains, locus YNL233W, strain BNI4, active compounds read low 1 | S. cerevisiae deletion strains, locus YNL250W, strain rad50, active compounds read low 0.991 | S. cerevisiae deletion strains, locus YNL271C, strain bni1, active compounds read low 0.983 | S. cerevisiae deletion strains, locus YNL298W, strain CLA4, active compounds read low 1.01 | S. cerevisiae deletion strains, locus YNL307C, strain MCK1, active compounds read low 0.997 | S. cerevisiae deletion strains, locus YNL322C, strain KRE1, active compounds read low 0.997 | S. cerevisiae deletion strains, locus YNR052C, strain pop2, active compounds read low 0.994 | S. cerevisiae deletion strains, locus YOL006C, strain TOP1, active compounds read low 1.05 | S. cerevisiae deletion strains, locus YOL012C, strain htz1 0.88 | S. cerevisiae deletion strains, locus YOL147C, strain pex11, active compounds read low 0.994 | [4] 0.999 | S. cerevisiae deletion strains, locus YOR069W, strain VPS5, active compounds read low 1.01 | S. cerevisiae deletion strains, locus YOR136W, strain idh2, active compounds read low 0.993 | S. cerevisiae deletion strains, locus YOR144C, strain elg1, active compounds read low 0.995 | S. cerevisiae deletion strains, locus YOR184W, strain ser1, active compounds read low 0.982 | S. cerevisiae deletion strains, locus YOR316C, strain cot1, active compounds read low 0.987 | S. cerevisiae deletion strains, locus YPL055C, strain LGE1, active compounds read low 1.04 | S. cerevisiae deletion strains, locus YPL241C, strain CIN2, active compounds read low 1.01 | S. cerevisiae deletion strains, locus YPR119W, strain clb2, active compounds read low 0.993 | S. cerevisiae deletion strains, locus YPR141C, strain kar3, active compounds read low 0.992 | S. cerevisiae deletion strains, locus YPR163C, strain tif3, active compounds read low 1 | S. cerevisiae deletion strains, locus YPR167C, strain met16, active compounds read low 0.994 | S. cerevisiae deletion strains, strain wtn01, active compounds read low 0.993 | S. cerevisiae strains, strain wild type, active compounds read low 0.992

CCCN(CCC)C(=S)NC(=O)c1cccc([N+](=O)[O-])c1
inactive: S. cerevisiae deletion strains, locus YAR019C, strain CDC15, active compounds read low 0.973 | S. cerevisiae deletion strains, locus YBL105C, strain PKC1, active compounds read low 0.956 | S. cerevisiae deletion strains, locus YBR135W, strain CKS1, active compounds read low 0.977 | S. cerevisiae deletion strains, locus YBR136W, strain MEC1, active compounds read low 0.966 | S. cerevisiae deletion strains, locus YBR160W, strain CDC28, active compounds read low 0.965 | S. cerevisiae deletion strains, locus YDL017W, strain CDC7, active compounds read low 0.969 | S. cerevisiae deletion strains, locus YDL028C, strain MPS1, active compounds read low 0.976 | [1] 0.968 | S. cerevisiae deletion strains, locus YDL108W, strain KIN28, active compounds read low 0.965 | S. cerevisiae deletion strains, locus YDL132W, strain cdc53, active compounds read low 0.973 | S. cerevisiae deletion strains, locus YDL214C, strain PRR2, active compounds read low 0.967 | S. cerevisiae deletion strains, locus YDR052C, strain DBF4, active compounds read low 0.978 | S. cerevisiae deletion strains, locus YDR054C, strain cdc34, active compounds read low 0.96 | S. cerevisiae deletion strains, locus YDR226W, strain ADK1, active compounds read low 0.968 | S. cerevisiae deletion strains, locus YDR477W, strain SNF1, active compounds read low 0.958 | S. cerevisiae deletion strains, locus YER123W, strain YCK3, active compounds read low 0.907 | S. cerevisiae deletion strains, locus YER133W, strain GLC7, active compounds read low 0.965 | S. cerevisiae deletion strains, locus YFL009W, strain cdc4, active compounds read low 0.961 | S. cerevisiae deletion strains, locus YFL029C, strain CAK1, active compounds read low 0.962 | S. cerevisiae deletion strains, locus YFR003C, strain YPI1, active compounds read low 0.977 | S. cerevisiae deletion strains, locus YFR019W, strain FAB1, active compounds read low 0.958 | S. cerevisiae deletion strains, locus YFR028C, strain CDC14, active compounds read low 0.963 | S. cerevisiae deletion strains, locus YGR040W, strain KSS1, active compounds read low 0.924 | S. cerevisiae deletion strains, locus YGR052W, strain FMP48, active compounds read low 1.02 | S. cerevisiae deletion strains, locus YGR092W, strain DBF2, active compounds read low 0.915 | [2] 0.94 | S. cerevisiae deletion strains, locus YHR079C, strain IRE1, active compounds read low 0.978 | S. cerevisiae deletion strains, locus YHR082C, strain KSP1, active compounds read low 1.02 | S. cerevisiae deletion strains, locus YHR205W, strain SCH9, active compounds read low 0.976 | S. cerevisiae deletion strains, locus YIL147C, strain SLN1, active compounds read low 0.97 | [3] 0.982 | S. cerevisiae deletion strains, locus YJL128C, strain PBS2, active compounds read low 0.952 | S. cerevisiae deletion strains, locus YJL157C, strain FAR1, active compounds read low 0.928 | S. cerevisiae deletion strains, locus YJR016C, strain ILV3, active compounds read low 0.968 | S. cerevisiae deletion strains, locus YJR066W, strain TOR1 (second series), active compounds read low 0.898 | S. cerevisiae deletion strains, locus YJR066W, strain TOR1, active compounds read low 0.992 | S. cerevisiae deletion strains, locus YKL048C, strain ELM1, active compounds read low 0.954 | S. cerevisiae deletion strains, locus YKL067W, strain YNK1, active compounds read low 0.96 | S. cerevisiae deletion strains, locus YKL101W, strain HSL1, active compounds read low 0.958 | S. cerevisiae deletion strains, locus YKL193C, strain SDS22, active compounds read low 0.968 | S. cerevisiae deletion strains, locus YKL203C, strain TOR2, active compounds read low 0.995 | S. cerevisiae deletion strains, locus YLR113W, strain HOG1, active compounds read low 0.932 | S. cerevisiae deletion strains, locus YLR133W, strain CKI1, active compounds read low 0.946 | S. cerevisiae deletion strains, locus YLR403W, strain SFP1, active compounds read low 0.907 | S. cerevisiae deletion strains, locus YML070W, strain DAK1, active compounds read low 0.942 | S. cerevisiae deletion strains, locus YMR001C, strain CDC5, active compounds read low 0.973 | S. cerevisiae deletion strains, locus YMR205C, strain PFK2 (second series), active compounds read low 0.956 | S. cerevisiae deletion strains, locus YMR277W, strain FCP1, active compounds read low 0.973 | S. cerevisiae deletion strains, locus YNL006W, strain LST8, active compounds read low 0.977 | S. cerevisiae deletion strains, locus YNL020C, strain ARK1, active compounds read low 0.946 | S. cerevisiae deletion strains, locus YNL161W, strain CBK1, active compounds read low 0.959 | S. cerevisiae deletion strains, locus YNL183C, strain NPR1, active compounds read low 0.977 | S. cerevisiae deletion strains, locus YNL207W, strain RIO2, active compounds read low 0.971 | S. cerevisiae deletion strains, locus YNL222W, strain SSU72, active compounds read low 0.965 | S. cerevisiae deletion strains, locus YNL307C, strain MCK1 (second series), active compounds read low 0.94 | S. cerevisiae deletion strains, locus YOL078W, strain AVO1, active compounds read low 0.965 | S. cerevisiae deletion strains, locus YOL136C, strain PFK27, active compounds read low 0.929 | [4] 0.943 | S. cerevisiae deletion strains, locus YOR119C, strain RIO1, active compounds read low 0.996 | S. cerevisiae deletion strains, locus YOR231W, strain MKK1, active compounds read low 0.939 | S. cerevisiae deletion strains, locus YOR329C, strain SCD5, active compounds read low 0.963 | S. cerevisiae deletion strains, locus YPL031C, strain PHO85, active compounds read low 0.955 | S. cerevisiae deletion strains, locus YPL153C, strain RAD53, active compounds read low 0.925 | S. cerevisiae deletion strains, locus YPL204W, strain HRR25, active compounds read low 0.915 | S. cerevisiae deletion strains, locus YPL209C, strain IPL1, active compounds read low 0.961 | S. cerevisiae deletion strains, locus YPL256C, strain CLN2, active compounds read low 0.941 | S. cerevisiae deletion strains, locus YPR025C, strain CCL1, active compounds read low 0.973 | S. cerevisiae deletion strains, locus YPR106W, strain ISR1, active compounds read low 0.961 | S. cerevisiae deletion strains, locus YPR111W, strain DBF20, active compounds read low 0.964 | S. cerevisiae deletion strains, strain NNK1, active compounds read low 0.974 | S. cerevisiae deletion strains, strain TSCII, active compounds read low 0.962
